Compound activity (PubChem)
NTR1 agonist – activates human neurotensin receptor 1. 330,000 compounds, 0.17% hits. activation, % at 20 µM. P30989. AID 493036. NTR1-U2OS beta-arrestin-GFP spot imaging, agonist mode;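 active = activation at or above 40% of the spot to cytoplasm intensity ratio, with at least 20 cells analyzed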
MEKK3 PB1 HTS – modulators (inhibitors or enhancers) of MEK5 binding to human MEKK3 PB1 domain; AID 1529; binding response (% of control), % at 10 µM; Q99759; 290,000 compounds, 1.4% hits; bead-based flow cytometry, Alexa488-MEK5 binding to MEKK3; actives lie on both sides; 0 = blocked by unlabeled MEK5, 100 = vehicle;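 active = binding response more than 3 SD above or below the average of its plate-row segment, actives on both sides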;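 also: Alexa488 bead fluorescence after subtracting the streptavidin-only scavenger bead signal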
MEKK2 WT-MEK5 – raises or lowers MEK5 binding to wildtype human MEKK2 PB1 domain; binding response (% of control), % at 10 µM; 290,000 compounds, 1.1% hits; Q9Y2U5; bead flow cytometry, Alexa488-MEK5 binding to MEKK2 WT; actives lie on both sides; AID 1531; in the data active = binding response below about 67% or above about 130%
ANO1 activ – activators or potentiators of mouse TMEM16A chloride channel | 340,000 compounds, 0.3% hits | Q8BHY3 | B-score at 10 µM | HEK293 TMEM16A/YFP-H148Q/I152L, iodide quench fluorescence; hits give low values;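 active = fluorescence-ratio B-score plate-corrected deviation score at least 3 library SD below zero, with starting fluorescence score within 5 deviations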;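 also: channel opened by trigger with iodide after compound preincubation; score built on the fluorescence ratio of max minus min over baseline; more negative score means more quench and so TMEM16A activation or potentiation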
Target sequence (Q8BHY3 whole entry, looked up): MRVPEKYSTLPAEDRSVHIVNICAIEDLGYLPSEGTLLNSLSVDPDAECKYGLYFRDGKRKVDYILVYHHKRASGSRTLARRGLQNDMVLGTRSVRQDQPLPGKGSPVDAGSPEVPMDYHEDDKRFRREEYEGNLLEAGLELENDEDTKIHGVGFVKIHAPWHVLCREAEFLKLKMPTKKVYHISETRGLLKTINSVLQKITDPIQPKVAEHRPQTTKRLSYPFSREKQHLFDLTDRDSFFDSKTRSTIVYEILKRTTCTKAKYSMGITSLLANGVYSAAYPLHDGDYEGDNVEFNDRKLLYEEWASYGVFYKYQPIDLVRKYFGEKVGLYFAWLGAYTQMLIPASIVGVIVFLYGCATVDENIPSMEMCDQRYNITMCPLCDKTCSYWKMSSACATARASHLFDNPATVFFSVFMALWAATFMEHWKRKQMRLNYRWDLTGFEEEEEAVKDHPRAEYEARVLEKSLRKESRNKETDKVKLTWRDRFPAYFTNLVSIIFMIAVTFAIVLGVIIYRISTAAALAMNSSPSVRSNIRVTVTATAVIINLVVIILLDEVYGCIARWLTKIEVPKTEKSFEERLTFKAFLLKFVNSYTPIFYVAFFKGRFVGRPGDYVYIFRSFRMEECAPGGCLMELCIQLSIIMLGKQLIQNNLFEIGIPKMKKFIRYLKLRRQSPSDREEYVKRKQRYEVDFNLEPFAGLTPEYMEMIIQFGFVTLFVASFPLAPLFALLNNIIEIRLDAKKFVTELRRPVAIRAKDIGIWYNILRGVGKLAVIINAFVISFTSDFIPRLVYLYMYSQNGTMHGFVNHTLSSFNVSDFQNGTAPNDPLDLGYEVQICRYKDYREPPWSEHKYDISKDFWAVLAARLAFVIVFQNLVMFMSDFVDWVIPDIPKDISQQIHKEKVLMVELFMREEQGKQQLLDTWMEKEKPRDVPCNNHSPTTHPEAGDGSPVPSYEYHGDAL
MEKK2mut PB1 HTS – signal of MEK5 binding to mutant human MEKK2 PB1 domain. bead flow cytometry, Alexa488-MEK5 binding to MEKK2 mutant. percent response, % at 10 µM. 290,000 compounds, 0.35% hits; in the data active = percent response above about 24%, passing the limit was not always enough
TMEM16A inh – blocks the mouse calcium-activated chloride channel TMEM16A | Q8BHY3 | HEK293 TMEM16A/YFP iodide influx fluorescence, ionomycin | normalized B-score (activity score, 25-100; higher = stronger inhibition) at 10 µM | 310,000 compounds, 1.2% hits | AID 588511;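 active = ratio plate-corrected score three or more library SD toward inhibition, starting fluorescence score within five deviations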;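 also: score derived from kinetic fluorescence span divided by baseline fluorescence per well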
MEKK2wt confirm – raises or lowers MEK5 binding to wildtype human MEKK2, retest; shares compounds with MEKK3 PB1 HTS; bead flow cytometry, Alexa488-MEK5 binding to MEKK2 WT; actives lie on both sides; binding response (% of control), % at 10 µM; 5,900 compounds, 2.4% hits; AID 1892; in the data active = binding response below about 16% or above about 210%; inactive = in between
MEKK2mut-MEK5 – signal of MEK5 binding to mutant human MEKK2, retest; percent response, % at 10 µM; 5,900 compounds, 2% hits; bead flow cytometry, Alexa488-MEK5 binding to MEKK2 mutant; AID 1893; shares compounds with MEKK3 PB1 HTS; in the data active = percent response mostly above about 71%, no sharp cut-off; inactive = mostly below about 38%;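 also: higher means compound restores mutant binding toward wildtype level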
MEKK3-MEK5 inh – confirmation of inhibitors of MEK5 binding to human MEKK3. bead flow cytometry, Alexa488-MEK5 binding to MEKK3; hits give low values. shares compounds with MEKK3 PB1 HTS. 5,900 compounds, 1.8% hits. binding response (% of control), % at 10 µM;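 active = binding response below 72% of control, or above a set upper limit, though filed actives all read lower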;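 also: lower values mean stronger disruption of MEK5 binding to MEKK3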
Large screens that a line does not name were inactive (follow-up assays come after a bar, where shown); [ ] = dose if it differs, or a comment. Compounds with a hit are over-represented: about 3.4% of the library has one in this group of screens.

CCOc1ccc(-c2noc(=O)[nH]2)cc1	MEKK3 PB1 HTS 23.0[inhibitor], MEKK2 WT-MEK5 39.0[inhibitor] | MEKK2wt confirm inactive | MEKK2mut-MEK5 inactive | MEKK3-MEK5 inh inactive
Cc1cccc(NC(=O)CC2CCC2)c1	MEKK3 PB1 HTS 2.0[inhibitor], MEKK2 WT-MEK5 -1.0[inhibitor] | MEKK2wt confirm inactive | MEKK2mut-MEK5 inactive | MEKK3-MEK5 inh inactive
Cc1ccccc1NC(=O)COC(=O)c1cc(S(=O)(=O)N2CCOCC2)ccc1C	none (no result: MEKK3 PB1 HTS, MEKK2 WT-MEK5, MEKK2mut PB1 HTS, TMEM16A inh)
Cc1ccc(S(=O)(=O)N(C)C)cc1NC(=S)NNC(=O)C1CC1	MEKK3 PB1 HTS 131 | MEKK2wt confirm inactive | MEKK2mut-MEK5 inactive | MEKK3-MEK5 inh inactive
O=C(Cc1c(Cl)cccc1Cl)NCCc1ccc(Cl)cc1	none
O=C1C=CC(=O)N1CCCCCCN1C(=O)C=CC1=O	MEKK2mut PB1 HTS 62 (no result: NTR1 agonist, ANO1 activ) | MEKK2wt confirm inactive | MEKK2mut-MEK5 inactive | MEKK3-MEK5 inh inactive
O=C(Nc1nc(=O)n(C(=O)c2cccc(C(F)(F)F)c2)s1)c1ccccc1	none
CN(C(=O)Cn1cnc2ccccc2c1=O)C1CCS(=O)(=O)C1 (centres undefined)	none (no result: MEKK3 PB1 HTS, MEKK2 WT-MEK5, MEKK2mut PB1 HTS)
CCC(=O)NCCNc1ccc([N+](=O)[O-])cn1	MEKK3 PB1 HTS 74.0[inhibitor] (no result: ANO1 activ) | MEKK2wt confirm inactive | MEKK2mut-MEK5 inactive | MEKK3-MEK5 inh inactive
COC(=O)c1c(NC(=O)COC(=O)CCc2ccc(S(=O)(=O)N3CCOCC3)cc2)sc2c1CCC2	MEKK3 PB1 HTS 136 | MEKK2wt confirm inactive | MEKK2mut-MEK5 inactive | MEKK3-MEK5 inh inactive
CC(NCCC(c1ccccc1)c1ccccc1)c1ccccc1 (centres undefined)	MEKK2 WT-MEK5 145 | MEKK2wt confirm inactive | MEKK2mut-MEK5 inactive | MEKK3-MEK5 inh inactive
COCC(C)n1c(C)cc(C(=O)COC(=O)c2c(NC(C)=O)sc(C)c2C)c1C (centres undefined)	none
O=C1C=C(c2ccc3c(c2)oc2ccccc23)C[C@@H](c2ccc3c(c2)OCO3)C1	none (no result: MEKK3 PB1 HTS, MEKK2 WT-MEK5, MEKK2mut PB1 HTS, TMEM16A inh)
CC(C)(C)[C@@H]1COC(=O)[C@H](Cc2ccc(F)cc2)C/C=C\C[C@@H](CC(=O)N(CCO)Cc2ccccc2)C(=O)N1	none (no result: MEKK3 PB1 HTS, MEKK2 WT-MEK5, MEKK2mut PB1 HTS, TMEM16A inh)
CC1CC(C)CN(C(=O)CSCC(=O)Nc2nc(-c3cccs3)cs2)C1 (centres undefined)	none (no result: MEKK3 PB1 HTS, MEKK2 WT-MEK5, MEKK2mut PB1 HTS)
c1ccc(-c2nnc(SCc3nc4ccccc4[nH]3)n2Cc2ccco2)cc1	none
CCCC(c1nnnn1CCC(C)C)N1CCC(C(N)=O)CC1 (centres undefined)	none (no result: ANO1 activ)
Cc1ccc(C(=O)N2CCN(c3ccc(C(F)(F)F)cn3)CC2)cc1	none
Cc1cc(N/N=C/c2ccc(N(C)C)cc2)nc(NCc2ccccc2)n1	MEKK2 WT-MEK5 229, MEKK2mut PB1 HTS 75 | MEKK2wt confirm 247 | MEKK2mut-MEK5 89 | MEKK3-MEK5 inh inactive
Cc1ccc(NC(=O)CSc2ncccc2C(=O)Oc2cccc([N+](=O)[O-])c2)cc1Cl	none
CCN1CCN(c2ccc(S(=O)(=O)N3CCCCC3)cc2NC(=O)COc2ccc(F)cc2Cl)CC1	MEKK2 WT-MEK5 139 | MEKK2wt confirm inactive | MEKK2mut-MEK5 inactive | MEKK3-MEK5 inh inactive
CCOc1ccc(C2N(c3cc(C)on3)C(=O)C3CCCN32)cc1OC (centres undefined)	MEKK3 PB1 HTS -1.0[inhibitor], MEKK2 WT-MEK5 -2.0[inhibitor] | MEKK2wt confirm inactive | MEKK2mut-MEK5 inactive | MEKK3-MEK5 inh inactive
CN(Cc1ccc(F)cc1)C(=O)c1cccc(S(=O)(=O)N2CCN(Cc3ccccc3)CC2)c1	none (no result: MEKK3 PB1 HTS, MEKK2 WT-MEK5, MEKK2mut PB1 HTS)
Cc1cc(C(=O)NC2=NCCS2)c2ccccc2n1	MEKK3 PB1 HTS 132 | MEKK2wt confirm inactive | MEKK2mut-MEK5 inactive | MEKK3-MEK5 inh inactive
CNC(=O)NC(=O)C(c1ccccc1)N(C)CC1COc2ccccc2O1 (centres undefined)	none
O=C(COC(=O)c1ccc(S(=O)(=O)N2CCc3ccccc3C2)cc1)NC1CCS(=O)(=O)C1 (centres undefined)	MEKK3 PB1 HTS 50.0[inhibitor] | MEKK2wt confirm inactive | MEKK2mut-MEK5 inactive | MEKK3-MEK5 inh inactive
COC(=O)c1ccc(/C=N\NC(=O)c2c(C)nc3ccc(Cl)cn23)cc1	none
CC(C)N(C(=O)C[n+]1ccsc1N)c1ccccc1	none
COc1ccc(C)cc1Nc1n[n+](-c2ccccc2)c(-c2cc(OC)c(OC)cc2Br)s1	MEKK2 WT-MEK5 134, MEKK2mut PB1 HTS 26 | MEKK2wt confirm inactive | MEKK2mut-MEK5 inactive | MEKK3-MEK5 inh inactive
CCc1cccc2cc3c(N)c(C(=O)Nc4ccc(S(=O)(=O)N5CCCC5)cc4)sc3nc12	MEKK3 PB1 HTS 154 (no result: NTR1 agonist) | MEKK2wt confirm inactive | MEKK2mut-MEK5 inactive | MEKK3-MEK5 inh inactive
CCc1nc(SCC(=O)NNC(=O)C(C)C)c2ccccc2n1	none
CCOc1cc(CNCCCN2CCOCC2)cc(Br)c1OCC(=O)Nc1cccc(C(F)(F)F)c1	MEKK2 WT-MEK5 162.0, MEKK2mut PB1 HTS 31.0 | MEKK2wt confirm inactive | MEKK2mut-MEK5 inactive | MEKK3-MEK5 inh inactive
O=S(=O)(Cc1cc(Cl)nc(-c2ccccc2)n1)c1ccccc1	none
CC(Sc1nc(-c2ccccc2)cc(C(F)(F)F)n1)C(=O)N1CCCCC1 (centres undefined)	none
O=C(O)CCCN=Cc1c(O)c2ccccc2oc1=O	none
Cc1cc(C)nc(NC(=O)CSc2nc3ccccc3o2)n1	none
COc1cccc(C(=O)Nc2ccc(-n3nncc3C(C)(C)C)cc2)c1	none
COc1ccc(NS(=O)(=O)c2cccc3cccnc23)cc1	MEKK3 PB1 HTS 72[inhibitor] (no result: ANO1 activ) | MEKK2wt confirm inactive | MEKK2mut-MEK5 inactive | MEKK3-MEK5 inh inactive
CC(=O)OCC(=O)C1=CCC2C3CCC4=CC(=O)C=CC4(C)C3(F)C(OC(C)=O)CC12C (centres undefined)	MEKK3 PB1 HTS 62[inhibitor], MEKK2 WT-MEK5 37[inhibitor] | MEKK2wt confirm inactive | MEKK2mut-MEK5 inactive | MEKK3-MEK5 inh inactive
COc1cc(NC(=O)c2cccc(Cl)c2)ccc1NC(=O)c1cccs1	MEKK3 PB1 HTS 133 | MEKK2wt confirm inactive | MEKK2mut-MEK5 inactive | MEKK3-MEK5 inh inactive
COC(=O)CCC(=O)OC1(C)C(=O)C=C2C=C(C3CC3)N(CCCCO)C=C2C1=O (centres undefined)	MEKK2 WT-MEK5 141 | MEKK2wt confirm inactive | MEKK2mut-MEK5 inactive | MEKK3-MEK5 inh inactive
CCN1CCc2c(sc(N)c2C#N)C1	none
CN(C)C(=O)/C(C#N)=C\c1cc(Br)c(Sc2ccc(Cl)cc2)o1	MEKK3 PB1 HTS 132.0 (no result: NTR1 agonist) | MEKK2wt confirm inactive | MEKK2mut-MEK5 inactive | MEKK3-MEK5 inh inactive
